Screens (PubChem)
Shown are actives, neighbours in structure and some others; about 6.6% of the full set was active somewhere.
Fluor 339 460 – intrinsic fluorescence of library compounds, ex339/em460 – biochemical, MLSMR library, data from DPM-DC assay, artefact control, profiling panel; compound autofluorescence, ex339/em460 nm, NADH buffer; active compounds read high; 1 = no-compound wells, NADH background; fluorescence fold increase at 10 µM; hit rate 5.5% among 65,000; AID 709;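 active = at 10 µM, mean starting fluorescence two-fold or more over control wells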;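 also: signal is the first read of a kinetic run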
NADH coupling – blocks coupling enzymes of NAD/NADH assays; coupled PK/LDH NADH assays, four targets; IC50, µM (top dose mostly 10 µM), for inactives: top-dose inhibition; hit rate 0.02% among 65,000;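 active = single-dose screening hits from any of four coupled enzyme assays that gave an IC50 when retested across doses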;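 also: the DPM-DC format reads NADH fluorescence rather than 340 nm absorbance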
Spn PMK inh – blocks S. pneumoniae phosphomevalonate kinase; purified PMK, PK/LDH-coupled NADH absorbance 340 nm; hit rate 0.49% among 65,000; inhibition, % at 10 µM;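 active = top-ranked compounds by inhibition in the single 10 µM screen, taking a fixed number of the strongest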;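 also: 0% = full reaction with DMSO carrier and 100% = background rate without enzyme reaction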
DPM-DC inhibit – blocks S. pneumoniae diphosphomevalonate decarboxylase; purified DPM-DC, PK/LDH coupled NADH fluorescence; calls only at 10 µM; hit rate 0.49% among 65,000;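 active = the 320 compounds with the highest percent inhibition in the single-dose primary screen, excluding strongly autofluorescent ones, cut at about 32% in these data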;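 also: kinetic rate of NADH fluorescence loss reporting ADP formed by the decarboxylase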
Spn MK inh – S. pneumoniae mevalonate kinase inhibition; purified MK, PK/LDH-coupled NADH absorbance 340 nm; AID 555; inhibition, % at 10 µM; hit rate 0.48% among 65,000;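 active = ranked among the strongest by inhibition in the single 10 µM screen, a fixed top-ranked set picked for dose follow-up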
Active calls of the source: *; i = inactive; · = no result shown; + = active, no number; [ ] = another dose, or the depositor's remark.

SMILES	Fluor 339 460	NADH coupling	Spn PMK inh	DPM-DC inhibit	Spn MK inh
Cc1ccc(-c2nn3c(C)nnc3s2)cc1NC(=O)c1ccc(-c2ccc(Cl)cc2Cl)o1	3.7*	4%	2	·	6
Cc1ccc2cc3cc(C(=O)N4CCN(C(=O)c5ccco5)CC4)sc3nc2c1	1.7	9%	20	i	0
c1ccc(-c2oc3ncnc(NCCCN4CCOCC4)c3c2-c2ccccc2)cc1	3.8*	12%	13	·	10
Cc1ccc(-c2csc3nnc(SCC(=O)Nc4cccc(C)n4)n23)cc1	1.1	4%	8	i	0
Cc1noc(C)c1CSc1ccc2ccccc2n1	1.1	5%	7	i	7
N#CC1=C(O)C(c2ccccc2)n2c1nc(=O)c1ccccc12 (stereo unspecified)	5*	2%	0	·	3
COc1ccc(CCNc2oc(-c3ccc(C)cc3)nc2C#N)cc1OC	2.1*	8%	13	·	2
Cc1cc(C)c2c(n1)nn1c(C)c(CCC(=O)NCc3ccco3)c(C)nc21	2.1*	10%	10	·	9
COc1ccc(C(=O)NCc2cn3c(C)csc3n2)cc1OC	1.1	36%	4	+	3
COc1ccc(OCc2nnc(SC(C)C(=O)Nc3nccs3)n2-c2ccccc2)cc1 (stereo unspecified)	1.1	3%	0	i	10
O=C(Nc1nc2ccccc2[nH]1)c1ccc(F)cc1	0.99	7%	12	i	6
CCOc1ccc(OCC)c(NC(=O)C2CCCN(S(=O)(=O)c3cnc[nH]3)C2)c1 (stereo unspecified)	1	2%	4	i	2
COc1nc2ccccc2cc1-c1noc(-c2cccnc2)n1	1.5	7%	13	i	7
COc1ccc(C2C(C(=O)NCc3cccnc3)c3ccccc3C(=O)N2C)cc1OC (stereo unspecified)	1.1	7%	13	i	8
COc1cc(OC)c(-c2nnc(-c3ccc(OC)c(OC)c3OC)o2)cc1OC	2.1*	13%	19	·	7
COCCCNc1oc(COc2ccc(Cl)cc2Cl)nc1C#N	1.4	4%	6	i	7
CCN(CC)CCCNC(=O)c1nn(-c2ccccc2OC)c(=O)c2ccccc12	1.1	2%	3	i	3
CCOC(=O)Nc1nnc(CCc2ccccc2)s1	2.6*	8%	9	i	7
O=C(C1=COCCO1)N1CCN(C(c2ccccc2)c2ccccc2)CC1	1.1	3%	5	i	3
CCCc1cc(=O)oc2cc(OCC(=O)Nc3cc(C)on3)ccc12	3.6*	9%	6	i	0
CC1(C)CN(O)CCN1O	1	1%	2	i	0
COc1ccc2c(C)c(C(=O)NCC(C)O)oc2c1OC (stereo unspecified)	2.3*	10%	15	·	4
O=C(c1ccc2snnc2c1)N1CCOCC1	1	1%	0	i	2
CCCN1c2cccc3cccc(c23)S1(=O)=O	2.2*	7%	2	·	12
CNC(=O)N(C1=NCC(C)(C)S1)c1ccc(F)c(Cl)c1	1.1	8%	14	i	11
SMILES	Fluor 339 460	NADH coupling	Spn PMK inh	DPM-DC inhibit	Spn MK inh
Nc1c(S(=O)(=O)c2cccc(Cl)c2)c2nc3ccccc3nc2n1CCN1CCOCC1	3.9*	8%	10	·	5
COc1cc(NC(=O)NCc2ccncc2)cc(OC)c1OC	1.2	3%	7	i	1
CN1CC(=O)NC1=NC(=O)C12CC3CC(CC(C3)C1)C2	0.6	17%	11	+	0
Cc1cc(N2CCOCC2)nc2ccc(NC(=O)C3CCC(C)CC3)cc12 (stereo unspecified)	2.3*	1%	3	·	1
CCOC(=O)CCc1c(C)nc2cc(-c3ccc(F)cc3)[nH]n2c1=O	1.4	4%	11	i	8
CC(=O)Nc1nn(C)c2nc3cc(C)ccc3cc12	2	9%	3	i	11
Cc1cc(=O)c2cc(Cl)ccc2[nH]1	1.1	4%	7	i	6
COC(=O)Nc1nnc(CCc2ccccc2)s1	1	4%	10	i	6
Cc1cc2n(n1)C(c1ccc3c(c1)OCO3)Nc1c(C)cccc1-2 (stereo unspecified)	2.2*	9%	7	i	12
CCCCC(=O)Nc1ccc(C(=O)N2CCN(C)CC2)cc1	1	10%	7	i	14
CCOC(=O)N1CCN(c2cc(C)nc3nc(C)nn23)CC1	2.1*	5%	4	·	5
CCn1nnc(NC(=O)c2cccnc2)n1	1.1	6%	9	i	9
Nc1c(C(=O)NC2CCCCC2)nsc1C(=O)OCC(=O)NC1CCCCC1	3.1*	17%	11	i	11
c1cncc(Nc2nc(-c3cccs3)cs2)c1	1.1	3%	0	i	7
Cn1c(C(=O)N2CCCC2)cc2c(=O)n(C)c3ccccc3c21	1.1	14%	6	i	26
Cc1ccc2cc3c(NC(=O)c4ccco4)nn(C)c3nc2c1	2.9*	17%	6	+	9
O=C(c1ccco1)N1CCN(Cc2cccc(F)c2)CC1	1.1	5%	7	i	8
CCOc1ccc2nc(-c3ccccc3)[nH]c2c1	4*	7%	4	·	10
CCOc1cc(S(=O)(=O)NCc2ccco2)c(OCC)cc1-n1cnnn1	3.2*	10%	13	·	7
CCCCOC(=O)C1CCCC(C(=O)OCCCC)N1 (stereo unspecified)	0.93	5%	3	i	9
CCOC(=O)c1sc(Nc2nc3c(OC)cccc3s2)nc1C	2.2*	9%	10	+	0
CCOC(=O)CCN(Cc1cccs1)S(=O)(=O)c1ccc(Cl)cc1	1.1	3%	6	i	0
O=C(Nc1ccc(-c2nnc(-c3ccccc3)o2)cc1)C(F)(F)F	1.7	7%	0	i	4
Cc1oc2cc(O)cc(C)c2c(=O)c1-c1cnn(-c2ccccc2)c1	1.2	2%	7	i	0
C=CCn1c(=O)c(C#N)cc2c(=O)n3ccccc3nc21	4.8*	7%	13	·	0
CCOC(=O)c1cc2c(=O)n3cccc(C)c3nc2n(CC2CCCO2)c1=NC(C)=O (stereo unspecified)	2.9*	5%	9	·	0
Cc1sc(NC(=O)c2oc3ccccc3c2C)c(C#N)c1C	3.8*	3%	4	·	1
Cn1c(=O)[nH]c(=O)c2c1ncn2CCCc1ccccc1	1.1	4%	8	i	5
